# Assay results as given in ChEMBL document CHEMBL1961873, “Compounds: GSK PKIS; Assays: Nanosyn kinase panel” (2012).
# Assays:
# [1] = target: T1, Serine/threonine-protein kinase D2 (Homo sapiens) (UniProt Q9BZL6); details: at 1 µM;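 note: mean value of PRKD2 inhibition, from the GSK PKIS screening panel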
# T1 sequence (whole entry): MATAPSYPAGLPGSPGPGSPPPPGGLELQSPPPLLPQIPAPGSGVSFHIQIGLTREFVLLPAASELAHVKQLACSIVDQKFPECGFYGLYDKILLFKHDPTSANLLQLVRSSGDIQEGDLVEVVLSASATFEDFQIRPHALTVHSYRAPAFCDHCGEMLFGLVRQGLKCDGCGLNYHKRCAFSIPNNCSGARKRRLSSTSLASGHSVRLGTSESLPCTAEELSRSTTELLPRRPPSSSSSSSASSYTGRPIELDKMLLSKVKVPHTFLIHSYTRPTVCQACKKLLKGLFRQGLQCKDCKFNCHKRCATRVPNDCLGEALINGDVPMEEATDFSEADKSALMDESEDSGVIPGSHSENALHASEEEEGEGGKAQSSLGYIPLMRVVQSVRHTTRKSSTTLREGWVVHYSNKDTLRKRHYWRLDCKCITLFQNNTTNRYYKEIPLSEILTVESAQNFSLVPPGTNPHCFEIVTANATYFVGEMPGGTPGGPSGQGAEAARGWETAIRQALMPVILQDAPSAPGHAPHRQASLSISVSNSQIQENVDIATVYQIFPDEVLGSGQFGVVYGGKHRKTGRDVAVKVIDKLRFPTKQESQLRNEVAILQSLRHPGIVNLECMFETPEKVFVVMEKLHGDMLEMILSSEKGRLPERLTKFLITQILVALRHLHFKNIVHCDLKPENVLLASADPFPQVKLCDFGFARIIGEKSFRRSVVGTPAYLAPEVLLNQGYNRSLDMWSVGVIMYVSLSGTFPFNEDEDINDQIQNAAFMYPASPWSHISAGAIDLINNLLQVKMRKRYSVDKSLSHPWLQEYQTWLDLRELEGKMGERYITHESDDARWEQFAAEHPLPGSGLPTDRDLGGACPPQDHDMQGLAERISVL
# [2] = target: T2, Serine/threonine-protein kinase D3 (Homo sapiens) (UniProt O94806); details: at 0.1 µM
# T2 sequence (whole entry): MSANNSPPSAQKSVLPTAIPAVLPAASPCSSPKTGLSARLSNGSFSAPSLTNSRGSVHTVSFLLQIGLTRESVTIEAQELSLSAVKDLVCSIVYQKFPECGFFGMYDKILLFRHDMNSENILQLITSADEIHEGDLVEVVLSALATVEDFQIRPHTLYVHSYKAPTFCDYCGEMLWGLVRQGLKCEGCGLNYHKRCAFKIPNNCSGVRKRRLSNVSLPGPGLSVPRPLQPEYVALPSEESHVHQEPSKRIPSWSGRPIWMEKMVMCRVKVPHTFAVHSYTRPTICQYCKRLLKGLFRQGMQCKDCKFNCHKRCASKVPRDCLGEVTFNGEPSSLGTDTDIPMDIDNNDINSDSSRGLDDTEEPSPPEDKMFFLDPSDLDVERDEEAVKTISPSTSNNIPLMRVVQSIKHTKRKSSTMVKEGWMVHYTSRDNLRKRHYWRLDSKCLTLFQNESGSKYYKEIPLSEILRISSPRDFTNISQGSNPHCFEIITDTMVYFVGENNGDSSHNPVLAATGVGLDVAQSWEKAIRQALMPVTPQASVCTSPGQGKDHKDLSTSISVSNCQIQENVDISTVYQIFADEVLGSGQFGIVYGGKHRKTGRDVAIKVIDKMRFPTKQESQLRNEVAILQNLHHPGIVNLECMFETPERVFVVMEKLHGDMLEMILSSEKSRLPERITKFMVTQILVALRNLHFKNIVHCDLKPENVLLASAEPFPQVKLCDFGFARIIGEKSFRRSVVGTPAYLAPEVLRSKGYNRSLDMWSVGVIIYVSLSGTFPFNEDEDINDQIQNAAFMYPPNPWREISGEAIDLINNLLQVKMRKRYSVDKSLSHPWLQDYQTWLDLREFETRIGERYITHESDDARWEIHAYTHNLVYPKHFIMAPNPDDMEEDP
# [3] = target: T2, Serine/threonine-protein kinase D3 (Homo sapiens); details: at 1 µM
# [4] = target: T3, cGMP-dependent protein kinase 1 (Homo sapiens) (UniProt Q13976); details: at 0.1 µM
# T3 sequence (whole entry): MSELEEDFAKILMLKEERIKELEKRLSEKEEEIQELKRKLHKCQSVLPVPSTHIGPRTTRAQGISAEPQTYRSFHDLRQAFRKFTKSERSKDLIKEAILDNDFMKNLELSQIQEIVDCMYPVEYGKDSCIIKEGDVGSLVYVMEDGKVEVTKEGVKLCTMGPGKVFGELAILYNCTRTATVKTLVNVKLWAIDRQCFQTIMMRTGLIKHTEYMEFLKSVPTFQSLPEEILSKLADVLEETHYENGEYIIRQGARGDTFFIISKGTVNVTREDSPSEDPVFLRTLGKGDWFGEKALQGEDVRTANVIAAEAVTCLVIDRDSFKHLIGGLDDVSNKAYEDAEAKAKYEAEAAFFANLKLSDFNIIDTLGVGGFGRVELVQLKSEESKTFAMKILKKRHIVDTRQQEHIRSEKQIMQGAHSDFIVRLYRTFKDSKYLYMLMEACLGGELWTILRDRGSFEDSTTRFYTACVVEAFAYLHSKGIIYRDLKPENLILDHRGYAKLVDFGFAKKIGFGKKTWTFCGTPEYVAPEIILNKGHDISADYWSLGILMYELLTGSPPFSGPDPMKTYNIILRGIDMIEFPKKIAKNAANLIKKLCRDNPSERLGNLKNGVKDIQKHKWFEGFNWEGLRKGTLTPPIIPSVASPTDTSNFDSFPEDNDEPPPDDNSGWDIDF
# [5] = target: T3, cGMP-dependent protein kinase 1 (Homo sapiens); details: at 1 µM
# [6] = target: T4, cGMP-dependent protein kinase 2 (Homo sapiens) (UniProt Q13237); details: at 0.1 µM
# T4 sequence (whole entry): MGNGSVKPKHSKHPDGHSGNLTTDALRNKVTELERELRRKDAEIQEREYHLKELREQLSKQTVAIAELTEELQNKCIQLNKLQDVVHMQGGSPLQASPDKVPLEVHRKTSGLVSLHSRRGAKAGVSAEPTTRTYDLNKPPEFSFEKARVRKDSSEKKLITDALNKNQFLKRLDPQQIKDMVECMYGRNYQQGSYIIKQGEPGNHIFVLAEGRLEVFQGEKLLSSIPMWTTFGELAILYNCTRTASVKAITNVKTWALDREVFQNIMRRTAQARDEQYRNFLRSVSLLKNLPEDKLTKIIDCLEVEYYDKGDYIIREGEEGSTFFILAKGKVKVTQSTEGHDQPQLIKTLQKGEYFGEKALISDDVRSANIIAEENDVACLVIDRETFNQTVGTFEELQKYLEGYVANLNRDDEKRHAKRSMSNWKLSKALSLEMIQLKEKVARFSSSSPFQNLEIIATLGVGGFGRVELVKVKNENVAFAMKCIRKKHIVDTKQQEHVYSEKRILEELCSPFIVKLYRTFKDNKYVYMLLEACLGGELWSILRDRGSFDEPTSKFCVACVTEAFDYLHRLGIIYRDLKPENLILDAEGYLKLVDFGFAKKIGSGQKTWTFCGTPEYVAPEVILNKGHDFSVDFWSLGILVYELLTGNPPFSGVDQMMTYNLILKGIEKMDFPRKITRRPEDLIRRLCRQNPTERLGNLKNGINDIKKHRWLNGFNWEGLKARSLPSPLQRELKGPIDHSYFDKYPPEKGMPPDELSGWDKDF
# [7] = target: T4, cGMP-dependent protein kinase 2 (Homo sapiens); details: at 1 µM
# [8] = target: T5, cAMP-dependent protein kinase catalytic subunit PRKX (Homo sapiens) (UniProt P51817); details: at 0.1 µM
# T5 sequence (whole entry): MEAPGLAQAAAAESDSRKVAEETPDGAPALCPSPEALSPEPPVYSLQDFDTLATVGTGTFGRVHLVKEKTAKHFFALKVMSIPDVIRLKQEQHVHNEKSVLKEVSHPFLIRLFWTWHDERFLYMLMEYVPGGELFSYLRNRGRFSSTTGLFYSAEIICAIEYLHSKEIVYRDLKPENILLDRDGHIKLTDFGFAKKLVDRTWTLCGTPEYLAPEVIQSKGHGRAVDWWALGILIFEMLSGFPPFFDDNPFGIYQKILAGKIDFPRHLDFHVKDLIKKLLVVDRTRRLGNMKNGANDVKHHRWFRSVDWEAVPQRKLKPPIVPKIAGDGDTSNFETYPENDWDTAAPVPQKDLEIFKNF
# [9] = target: T5, cAMP-dependent protein kinase catalytic subunit PRKX (Homo sapiens); details: at 1 µM
# [10] = target: Rho-associated protein kinase 1 (Homo sapiens) (UniProt Q13464); details: at 0.1 µM;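 note: values are mean percent inhibition of ROCK1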
# Sequence of Rho-associated protein kinase 1 (Homo sapiens) (Q13464 2-1354 limits assumed): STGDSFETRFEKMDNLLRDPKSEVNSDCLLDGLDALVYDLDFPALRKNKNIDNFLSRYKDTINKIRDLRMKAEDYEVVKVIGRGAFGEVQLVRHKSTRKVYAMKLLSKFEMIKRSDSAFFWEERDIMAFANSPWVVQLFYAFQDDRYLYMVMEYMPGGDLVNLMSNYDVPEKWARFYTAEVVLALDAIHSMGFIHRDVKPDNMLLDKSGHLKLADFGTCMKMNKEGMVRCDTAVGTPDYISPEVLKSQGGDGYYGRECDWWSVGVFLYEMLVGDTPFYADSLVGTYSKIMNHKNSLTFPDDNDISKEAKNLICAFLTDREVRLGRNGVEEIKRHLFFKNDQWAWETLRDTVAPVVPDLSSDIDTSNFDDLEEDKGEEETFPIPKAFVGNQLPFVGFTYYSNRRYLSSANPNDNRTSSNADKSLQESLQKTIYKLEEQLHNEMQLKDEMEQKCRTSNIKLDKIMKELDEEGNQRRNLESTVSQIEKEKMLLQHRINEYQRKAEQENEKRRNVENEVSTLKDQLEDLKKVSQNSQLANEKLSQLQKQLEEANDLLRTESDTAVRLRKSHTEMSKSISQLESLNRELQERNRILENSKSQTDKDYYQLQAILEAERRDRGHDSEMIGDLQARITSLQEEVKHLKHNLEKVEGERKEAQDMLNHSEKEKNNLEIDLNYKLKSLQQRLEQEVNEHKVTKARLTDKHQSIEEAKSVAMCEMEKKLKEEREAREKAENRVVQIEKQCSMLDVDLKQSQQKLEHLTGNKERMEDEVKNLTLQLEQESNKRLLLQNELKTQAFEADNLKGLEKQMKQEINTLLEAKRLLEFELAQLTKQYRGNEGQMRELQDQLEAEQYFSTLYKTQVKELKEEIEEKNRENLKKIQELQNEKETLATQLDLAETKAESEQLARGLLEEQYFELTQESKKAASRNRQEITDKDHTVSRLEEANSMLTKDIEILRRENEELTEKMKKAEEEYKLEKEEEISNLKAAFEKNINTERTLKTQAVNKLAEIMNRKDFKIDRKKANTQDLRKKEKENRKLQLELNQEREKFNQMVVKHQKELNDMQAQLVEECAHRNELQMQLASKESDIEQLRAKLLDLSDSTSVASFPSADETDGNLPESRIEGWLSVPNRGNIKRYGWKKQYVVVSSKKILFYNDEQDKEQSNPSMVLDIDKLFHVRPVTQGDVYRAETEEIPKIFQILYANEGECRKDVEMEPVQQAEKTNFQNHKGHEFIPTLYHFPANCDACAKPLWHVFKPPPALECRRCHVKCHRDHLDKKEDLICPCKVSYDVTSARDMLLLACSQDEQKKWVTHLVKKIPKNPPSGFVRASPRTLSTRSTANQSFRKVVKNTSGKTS
Compound,inhibition [1] [%],inhibition [2] [%],inhibition [3] [%],inhibition [4] [%],inhibition [5] [%],inhibition [6] [%],inhibition [7] [%],inhibition [8] [%],inhibition [9] [%],inhibition [10] [%]
NS(=O)(=O)c1ccc(N/N=C2\C(=O)Nc3ccc(-c4cnco4)cc32)cc1,9.15,-1.69,7.39,2.42,4.22,1.06,12.7,1.53,1.83,6.06
O=C(Nc1ccc(Oc2ccc3[nH]c(NC(=O)c4ccccc4)nc3c2)cc1)Nc1cc(C(F)(F)F)ccc1F,4.25,3.06,3.63,2.01,3.65,1.4,2.23,1.55,1.09,0.24
Cc1ccc(NC(=O)c2ccoc2)cc1-c1ccc(C(=O)NCC2CC2)cc1,3.55,2.92,2.95,0.89,1.09,1.21,1.02,1.5,0.55,0
Fc1ccc(-c2ncn(C3CCNCC3)c2-c2ccnc(Oc3ccc4c(c3)OCO4)n2)cc1,9.53,5.01,9.26,2.62,2.47,3.43,2.62,1.9,2.4,2.94
CCS(=O)(=O)c1ccc(OC)c(Nc2ncc(-c3ccccc3Cl)o2)c1,1.98,0.34,0.32,1.27,3.79,0.72,2.95,0.64,0.38,-0.11
NC(=O)Cc1ccccc1Oc1nccc(-c2c(-c3ccc(F)cc3)ncn2C2CCNCC2)n1,9.53,3.95,8.49,1.82,3.89,0.97,4.38,-0.25,-1.31,0.15
Cc1ccc(C(=O)NC(C)C)cc1-c1ccc(C(=O)NCC2CC2)cc1,-0.88,-3.09,-2.84,-3.24,-2.98,-1.45,-0.98,-1.5,-1.51,-1.38
O=C(NCC1CC1)c1ccc(-c2cccc(C(=O)NC3CC3)c2)cc1,2.14,2.87,1.81,3.32,1.97,1.23,0.42,0.49,-0.06,1.17
Nc1nccc(-c2c(-c3ccc(F)cc3)ncn2C2CCC(O)CC2)n1 (stereo not given),23.3,-0.31,19.4,-1.29,0.27,-0.66,-0.24,-0.76,-0.96,0.4
CCN(CC)Cc1ccc(Nc2nccc(-c3cnn4ncccc34)n2)cc1,64.4,30.2,62.6,3.48,14.9,3.29,13.7,2.55,4.27,2.36
Fc1ccc(-c2ncn(C3CCNCC3)c2-c2ccnc(Oc3ccc(F)c(F)c3)n2)cc1,3.98,1.09,5.58,2.42,0.89,0.9,4.44,1.98,2.55,1.38
COc1cc2ncn(-c3cc(OCc4ccccc4C(F)(F)F)c(C(C)=O)s3)c2cc1OC,2.55,2.93,3.23,1.35,0.72,0.9,0,0.6,0.44,0.94
CS(=O)(=O)CCNCc1ccc(-c2ccc3ncnc(Nc4ccc(OCc5ccccc5)c(Br)c4)c3c2)o1,-2.34,-0.06,-0.73,3.47,0.89,2.31,1.31,2.17,2.64,1.36
COc1ccc2ncn(-c3cc(O[C@H](C)c4ccccc4Cl)c(C(N)=O)s3)c2c1,-2.98,0.19,-0.76,3.47,3.01,3.48,4.43,4.11,1.58,1.76
O=C(Nc1n[nH]c2nc(-c3ccc(O)cc3)c(Br)cc12)C1CC1,5.92,5.64,6.49,3.5,6.22,5.14,27.8,3.04,4.28,0.72
C[C@@H](Oc1cc(-n2cnc3ccc(OCC4CCN(C)CC4)cc32)sc1C(N)=O)c1ccccc1Cl,12.1,5.81,12,3.88,7.13,3.5,7.56,1.81,-4.06,2.64
c1ccc(-c2n[nH]cc2-c2ccnc(-c3ccc(OCCN4CCOCC4)cc3)c2)nc1,80.7,5.97,57.5,3.53,4.78,4.17,3.32,4.09,2.55,1.08
